Test results taken from PubChem BioAssay (Tox21).
Results filed as inconclusive are left out. The source made the active and inactive calls. Unless noted, calls follow the shape of the dose curve; as a rule, active = well fitted curve in the direction sought with a large enough effect in the repeat runs; inconclusive = weak or mixed curves; inactive = no such curve, though single readings can be large; an effect the other way counts as inactive or inconclusive.

How the values were obtained:
[1] = qHTS assay to identify small molecule antagonists of the estrogen related receptor (ERR) signaling pathway - cell viability counter screen (AID 1224818); also: potency is read from the fitted curve at half-maximal effect;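 also: viability measured after 17.5 h of compound exposure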
Method in brief: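 In the same ERR cell assay, compound-treated wells (17.5 h, 37 C) were multiplexed with a fluorogenic viability reagent, CellTiter-Fluor, read after 30 min to flag cytotoxic substances.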

[2] = qHTS assay to identify small molecule agonists of the estrogen related receptor (ERR) signaling pathway (AID 1224820)
Method in brief: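 Quantitative HTS of the LOPAC library used NTP ERR reporter cells treated 18 h at 37 C. Signal is luminescence after One-Glo addition and a 30 min room-temperature incubation.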

[3] = qHTS assay to identify small molecule antagonists of the estrogen related receptor signaling pathway with the pleiotropic PPARgamma coactivator (PGC) cell viability counter screen (AID 1224822; also: potency is read from the fitted curve at half-maximal effect)
Method in brief: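 Compounds in DMSO, with positive and negative controls, were applied to PGC/ERR cells (2,000/well) and left 17.5 h at 37 C before CellTiter-Fluor detection.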

[4] = qHTS assay to identify small molecule agonists of the estrogen related receptor signaling pathway with the pleiotropic PPARgamma coactivator (PGC) (AID 1224823)
Method in brief: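 Cell-based luciferase assay in the NTP-supplied PGC/ERR line, 2,000 cells/well; 18 h compound exposure at 37 C, luminescence after One-Glo.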

[5] = qHTS assay to identify small molecule antagonists of the estrogen related receptor (ERR) signaling pathway (AID 1224819; also: nearly all actives have a fitted effect of over 50% in size; also: potency is read from the fitted curve at half-maximal effect)
Method in brief: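 qHTS in ERR cells, 2,000/well, 1536 format. Cpd (DMSO) added after 6 h settle, 18 h 37 C. One-Glo luminescence, 30 min RT.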

[6] = system: estrogen-related receptor alpha (ERRalpha) with PGC-1alpha coactivator, human; experiment: qHTS assay to identify small molecule antagonists of the estrogen related receptor signaling pathway with the pleiotropic PPARgamma coactivator (PGC) (AID 1224821; calls by dose curve;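 also: series mostly up to about 46 µM; lower luminescence signal means antagonism of PGC/ERR signalling; nearly all actives have a fitted effect of over 50% in size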)
Method in brief: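 Quantitative HTS for antagonism: PGC/ERR cells received compounds after 6 h attachment and were incubated 18 h at 37 C, with luminescence (One-Glo) as the endpoint.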

Measured: Potency

Ic1ccccc1CNC1C2CCN(CC2)C1C(c1ccccc1)c1ccccc1 (stereo unspecified)
active: [1] 19.6 µM | [3] 19.6 µM
inactive: [2] | [4]

O=[N+]([O-])c1cc(O)c(O)c([N+](=O)[O-])c1
inactive: [5] | [2] | [6] | [3] | [4]

C[N+]1(C)CCOC(O)(c2ccc(-c3ccc(C4(O)C[N+](C)(C)CCO4)cc3)cc2)C1 (stereo unspecified)
inactive: [1] | [5] | [6] | [3] | [4]

CC[C@@H](C(N)=O)N1CCCC1=O
inactive: [1] | [3]

CO[C@H]1CC=C2CCN3CCC4=C(CC(=O)OC4)[C@]23C1
inactive: [1] | [3]

CC[C@@]1(O)C(=O)OCc2c1cc1n(c2=O)Cc2cc3ccccc3nc2-1
inactive: [1] | [2] | [3] | [4]
active: [5] 0.123 µM

N#C/C(=C/c1ccc(O)c(O)c1)C(N)=S
inactive: [1] | [2] | [6] | [3] | [4]

CN1CCc2cc(O)cc3c2[C@H]1Cc1ccc(O)c(O)c1-3
inactive: [1] | [2] | [6] | [4]

CN(N=O)c1cc(O)ccc1O
inactive: [1] | [5] | [3] | [4]

CCCN1CCc2cccc3c2[C@H]1Cc1ccc(O)c(O)c1-3
inactive: [1] | [5] | [2] | [4]

CCCC[N+]1(C)C2CC(OC(=O)[C@H](CO)c3ccccc3)CC1C1OC12 (stereo partly specified)
inactive: [1] | [3]

C[C@H](N)CN1CCc2ccc(Br)cc21
inactive: [1] | [5] | [6] | [3] | [4]

COc1ccc2c(c1)C13CCCCC1C(C2)N(C)CC3 (stereo unspecified)
inactive: [1] | [5] | [2] | [3] | [4]

COC[C@H]1OC(=O)c2coc3c2[C@@]1(C)C1=C(C3=O)C2CCC(=O)[C@@]2(C)C[C@H]1OC(C)=O (stereo partly specified)
inactive: [2] | [6] | [3] | [4]
